Test results: PubChem BioAssay (NCATS)
Where “and” joins values, the source holds several entries; their conditions need not be identical. Equal values may be shown once. Results filed as inconclusive are left out. A call without a number means that no potency is given here. Calls of active or inactive are those of the source. Calls follow the shape of the dose curve; as a rule, active = well fitted curve in the direction sought with a large enough effect; inconclusive = small, poorly fitted or top-dose-only effect, or another doubt; inactive = no such curve, though single readings can be large; an effect the other way counts as inactive or inconclusive.

Tests used:
[1] = qHTS of pediatric cancer cell lines to identify multiple opportunities for drug repurposing: Primary screen for MG 63 (6-TG R) cells (AID 1347105); also: nearly all actives have a fitted effect of over 50% in size; also: potency is read from the fitted curve at half-maximal effect
Method in brief: (§1)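 CRCs from 8- or 11-point titrations (lowest final 0.59 nM NPC, 0.78 nM MIPE). Cell viability: CellTiter-Glo after 48 h incubation, 15 min room-temperature development, luminescence imaging.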

[2] = qHTS of pediatric cancer cell lines to identify multiple opportunities for drug repurposing: Primary screen for control Hh wild type fibroblast cells (AID 1347106);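 also: series mostly up to about 46 µM; a drop in luminescence marks cytotoxicity and a rise apparent proliferation; nearly all actives have a fitted effect of over 55% in size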
Method in brief: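 Viability after 48 h compound treatment at 37C, 500-1,000 cells/well, read as ATP luminescence with CellTiter-Glo. Primary screens used 11-point (MIPE, 0.78 nM-46 µM) or 8-point (NPC, 0.59 nM-46 µM) final concentrations; follow-up screens used 11-point dilutions.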

[3] = qHTS of pediatric cancer cell lines to identify multiple opportunities for drug repurposing: Primary screen for Rh30 cells (AID 1347107); also: series mostly up to about 46 µM; nearly all actives have a fitted effect of over 75% in size
Method in brief: (§2)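 Cells (500-1,000/well) in growth media were settled 5 h at 37 degrees C, then given compounds for 48 h. Viability was read as CellTiter-Glo luminescence. Primary runs used MIPE at 11 points (0.78 nM-46 µM) and NPC at 8 points (0.59 nM-46 µM); follow-ups used 11 points.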

[4] = qHTS of pediatric cancer cell lines to identify multiple opportunities for drug repurposing: Primary screen for Rh41 cells (AID 1347108); also: nearly all actives have a fitted effect of over 70% in size; also: potency is read from the fitted curve at half-maximal effect
Method in brief: as §1

[5] = qHTS of pediatric cancer cell lines to identify multiple opportunities for drug repurposing: Confirmatory screen for NB1643 cells (AID 1347109); also: nearly all actives have a fitted effect of over 45% in size; also: potency is read from the fitted curve at half-maximal effect
Method in brief: as §2

[6] = qHTS of pediatric cancer cell lines to identify multiple opportunities for drug repurposing: Confirmatory screen for A673 cells (AID 1347110);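 also: cells exposed to compound for 48 h before the viability read; nearly all actives have a fitted effect of over 65% in size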; also: potency is read from the fitted curve at half-maximal effect
Method in brief: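 A673 cells seeded at 500-1,000 cells/well, rested 5 h, then dosed; primary MIPE 11-point (0.78 nM to 46 µM), NPC (0.59 nM to 46 µM); confirmatory 11-point. CellTiter-Glo luminescence after 48 h.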

[7] = qHTS of pediatric cancer cell lines to identify multiple opportunities for drug repurposing: Confirmatory screen for SK-N-MC cells (AID 1347111);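 also: cells exposed to compound for 48 h before the readout; nearly all actives have a fitted effect of over 70% in size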; also: potency is read from the fitted curve at half-maximal effect
Method in brief: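 Metabolically active cells were quantified by ATP-dependent luminescence (CellTiter-Glo, 15 min at room temperature) following 48 h treatment. Cells had been plated at 500-1,000 per well and settled for 5 h beforehand.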

[8] = qHTS of pediatric cancer cell lines to identify multiple opportunities for drug repurposing: Confirmatory screen for BT-12 cells (AID 1347112); also: nearly all actives have a fitted effect of over 55% in size; also: potency is read from the fitted curve at half-maximal effect
Method in brief: as §2

[9] = qHTS of pediatric cancer cell lines to identify multiple opportunities for drug repurposing: Confirmatory screen for DAOY cells (AID 1347114); also: nearly all actives have a fitted effect of over 65% in size; also: potency is read from the fitted curve at half-maximal effect
Method in brief: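 Viability measured as metabolically active cells via CellTiter-Glo luminescence following 48 hours of compound exposure, 11-point dilutions in confirmatory testing. 500-1,000 cells/well plated 5 hours before dosing; controls were DMSO and 2.3 µM bortezomib.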

[10] = qHTS of pediatric cancer cell lines to identify multiple opportunities for drug repurposing: Confirmatory screen for NB-EBc1 cells (AID 1347115);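 also: cells exposed to compound for 48 h before the viability read; nearly all actives have a fitted effect of over 45% in size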; also: potency is read from the fitted curve at half-maximal effect
Method in brief: as §2

NNC(=O)c1ccncc1
Potency [1]: inactive
Potency [2]: inactive
Potency [3]: inactive
Potency [4]: inactive

CCC(=O)O[C@]1(C(=O)CCl)[C@@H](C)C[C@H]2[C@@H]3CCC4=CC(=O)C=C[C@]4(C)[C@@]3(F)[C@@H](O)C[C@@]21C
Potency [1]: inactive
Potency [2]: inactive
Potency [3]: inactive
Potency [4]: inactive
Potency [5]: inactive
Potency [6]: 20.8 µM (active)
Potency [7]: inactive
Potency [8]: inactive
Potency [9]: inactive
Potency [10]: inactive

CC(C)OC(=O)C(C(=O)OC(C)C)=C1SC=CS1
Potency [1]: inactive
Potency [2]: inactive
Potency [4]: inactive

Cc1nnc(C(=O)NC(C)(C)c2nc(C(=O)NCc3ccc(F)cc3)c(O)c(=O)n2C)o1
Potency [1]: inactive
Potency [2]: inactive
Potency [3]: inactive
Potency [4]: inactive

CCCCOc1ccc(CC(=O)NO)cc1
Potency [1]: inactive
Potency [2]: inactive
Potency [3]: inactive
Potency [5]: inactive
Potency [6]: inactive
Potency [7]: inactive
Potency [8]: inactive
Potency [9]: inactive
Potency [10]: inactive

CC(C)NCC(O)c1ccc(NS(C)(=O)=O)cc1 (stereo not drawn)
Potency [1]: inactive
Potency [2]: inactive
Potency [3]: inactive
Potency [5]: inactive
Potency [6]: inactive
Potency [7]: inactive
Potency [8]: inactive
Potency [9]: inactive
Potency [10]: inactive

Cc1oc(=O)oc1CN1CCN(c2cc3c(cc2F)c(=O)c(C(=O)O)c2n3C(C)S2)CC1 (stereo not drawn)
Potency [1]: inactive
Potency [2]: inactive
Potency [3]: inactive
Potency [4]: inactive

NC(=O)c1cccc(N)c1
Potency [1]: inactive
Potency [2]: inactive
Potency [4]: inactive

Nc1[nH]c(=O)ncc1F
Potency [1]: inactive
Potency [2]: inactive
Potency [3]: inactive
Potency [4]: inactive
Potency [5]: inactive
Potency [6]: inactive
Potency [7]: inactive
Potency [8]: inactive
Potency [9]: inactive
Potency [10]: inactive

CCCCc1oc2ccc(NS(C)(=O)=O)cc2c1C(=O)c1ccc(OCCCN(CCCC)CCCC)cc1
Potency [1]: 21.1 µM (active)
Potency [2]: inactive
Potency [4]: 23.5 µM (active)

C[C@]12C=CC(=O)C=C1CC[C@@H]1[C@@H]2C(=O)C[C@@]2(C)[C@H]1CC[C@]2(O)C(=O)CO
Potency [1]: inactive
Potency [2]: inactive
Potency [4]: inactive

Cc1ccnc2c1NC(=O)c1cccnc1N2C1CC1
Potency [1]: inactive
Potency [2]: inactive
Potency [3]: inactive
Potency [4]: inactive

CC1(C)[C@H](C(=O)O)N2C(=O)C[C@H]2S1(=O)=O
Potency [1]: inactive
Potency [2]: inactive
Potency [4]: inactive

Cc1ncc([N+](=O)[O-])n1CCO
Potency [1]: inactive
Potency [2]: inactive
Potency [3]: inactive
Potency [4]: inactive

Cc1onc(-c2ccccc2Cl)c1C(=O)N[C@@H]1C(=O)N2[C@@H]1SC(C)(C)[C@@H]2C(=O)O
Potency [1]: inactive
Potency [2]: inactive
Potency [4]: inactive

CN1CCN(c2c(F)cc3c(=O)c(C(=O)O)cn4c3c2OCN4C)CC1
Potency [1]: inactive
Potency [2]: inactive
Potency [3]: inactive
Potency [4]: inactive

Cc1cccc(N(C)C(=S)Oc2ccc3ccccc3c2)c1
Potency [1]: inactive
Potency [2]: inactive
Potency [3]: inactive
Potency [4]: inactive
Potency [5]: inactive
Potency [6]: inactive
Potency [10]: 18.5 µM (active)

COc1ccc(C(=O)CC(=O)c2ccc(C(C)(C)C)cc2)cc1
Potency [1]: inactive
Potency [2]: inactive
Potency [3]: inactive
Potency [5]: inactive
Potency [6]: inactive
Potency [7]: 26.1 µM (active)
Potency [8]: inactive
Potency [9]: inactive
Potency [10]: inactive

NC1(c2ccc(-c3nc4ccn5c(=O)[nH]nc5c4cc3-c3ccccc3)cc2)CCC1
Potency [1]: 7.43 µM (active) and 13.3 µM (active)
Potency [2]: inactive
Potency [4]: 11.8 µM (active)

COc1cc([C@@H]2c3cc4c(cc3[C@H](O)[C@H]3COC(=O)[C@H]23)OCO4)cc(OC)c1OC
Potency [1]: inactive
Potency [2]: inactive
Potency [3]: inactive
Potency [4]: inactive
Potency [5]: 0.0329 µM (active)
Potency [6]: 0.104 µM (active)
Potency [7]: 0.0329 µM (active)
Potency [8]: 0.0522 µM (active)
Potency [9]: 0.0147 µM (active)

C[C@@H](NCCCc1cccc(C(F)(F)F)c1)c1cccc2ccccc12
Potency [1]: inactive
Potency [2]: inactive
Potency [3]: inactive
Potency [4]: inactive

C[C@@H]1CN(c2c(F)c(N)c3c(=O)c(C(=O)O)cn(C4CC4)c3c2F)C[C@H](C)N1
Potency [1]: inactive
Potency [2]: inactive
Potency [3]: inactive
Potency [4]: inactive

CCOC(=O)c1ccc(C#Cc2ccc3c(c2)C(C)(C)CCS3)nc1
Potency [1]: inactive
Potency [2]: inactive
Potency [3]: inactive
Potency [5]: inactive
Potency [8]: inactive
Potency [9]: inactive
Potency [10]: inactive

NC(=O)N1c2ccccc2CC(=O)c2ccccc21
Potency [1]: inactive
Potency [2]: inactive
Potency [3]: inactive
Potency [4]: inactive

CCN(C)C(=O)Oc1cccc([C@H](C)N(C)C)c1
Potency [1]: inactive
Potency [2]: inactive
Potency [4]: inactive

CC(=O)[C@H]1CC[C@H]2[C@@H]3CC=C4C[C@@H](O)CC[C@]4(C)[C@H]3CC[C@]12C
Potency [1]: inactive
Potency [2]: inactive
Potency [4]: inactive

Cn1c(=O)c2c(ncn2CC(O)CO)n(C)c1=O (stereo not drawn)
Potency [1]: inactive
Potency [2]: inactive
Potency [3]: inactive
Potency [4]: inactive

CC(C)(Sc1cc(C(C)(C)C)c(O)c(C(C)(C)C)c1)Sc1cc(C(C)(C)C)c(O)c(C(C)(C)C)c1
Potency [1]: inactive
Potency [2]: inactive
Potency [4]: inactive

N[C@@H](Cc1ccc(O)c(O)c1)C(=O)O
Potency [1]: inactive
Potency [2]: inactive
Potency [4]: inactive
